From PubChem BioAssay
A number with no mark means an inactive call. Entries that show only a call come without a potency. For some assays here: Potency and affinity values are given separately. Calls of active or inactive are those of the source. Unless noted, the rule behind the calls is not given here.

Columns and labels:
[1] = antimalarial activity against Dd2 strain (AID 2302;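 active = growth inhibition above 50% at the single 2 µM test dose, taken to imply half-maximal potency below 2 µM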); details: P. falciparum Dd2 in RBCs, LDH growth readout, 72 h; at 2 µM; hits give high values
[2] = human hepatoma cell viability loss – ATP luminescence, cytotoxicity control for P. falciparum antimalarial project, primary screen (AID 2303;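 active = inhibition above 50%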); details: HepG2 viability, 24-48 h, at 10 µM, hits give high values
[3] = target: L-lactate dehydrogenase (Plasmodium falciparum (isolate CDC / Honduras)) (UniProt Q27743); test: PfLDH activity inhibition – cell lysate, 3D7 strain, counter-screen for P. falciparum growth inhibition project (AID 2304); details: P. falciparum 3D7 crude extract, LDH APAD/NBT absorbance; at 2 µM; hits give high values
Sequence of L-lactate dehydrogenase (Plasmodium falciparum (isolate CDC / Honduras)) (Q27743 whole entry, looked up): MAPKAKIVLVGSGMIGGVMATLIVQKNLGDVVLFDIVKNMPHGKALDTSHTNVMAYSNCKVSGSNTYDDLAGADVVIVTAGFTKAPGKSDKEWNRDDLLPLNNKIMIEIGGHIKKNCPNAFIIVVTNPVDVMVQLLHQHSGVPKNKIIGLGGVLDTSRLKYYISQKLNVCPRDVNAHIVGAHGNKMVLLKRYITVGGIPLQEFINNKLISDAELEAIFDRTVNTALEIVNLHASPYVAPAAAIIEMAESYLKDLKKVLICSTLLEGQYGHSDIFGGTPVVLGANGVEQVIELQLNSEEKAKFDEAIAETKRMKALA

[4] = inhibition of 3D7 malaria parasite growth – strain 3D7 (AID 2306); details: P. falciparum 3D7 erythrocytic growth, LDH absorbance, 72 h; at 2 µM; hits give high values
[5] = target: Calcium-dependent protein kinase 1 (Plasmodium falciparum (isolate 3D7)) (UniProt P62344); test: PfCDPK1 kinase inhibitors, biochemical, TCAMS library (AID 1159585; cut-off not given, nearly all actives have IC50 up to about 0.98 µM;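 note: inhibitors leave more ATP so luminescence rises with inhibition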); details: recombinant PfCDPK1, Kinase-Glo ATP depletion luminescence
Sequence of Calcium-dependent protein kinase 1 (Plasmodium falciparum (isolate 3D7)) (P62344 whole entry, looked up): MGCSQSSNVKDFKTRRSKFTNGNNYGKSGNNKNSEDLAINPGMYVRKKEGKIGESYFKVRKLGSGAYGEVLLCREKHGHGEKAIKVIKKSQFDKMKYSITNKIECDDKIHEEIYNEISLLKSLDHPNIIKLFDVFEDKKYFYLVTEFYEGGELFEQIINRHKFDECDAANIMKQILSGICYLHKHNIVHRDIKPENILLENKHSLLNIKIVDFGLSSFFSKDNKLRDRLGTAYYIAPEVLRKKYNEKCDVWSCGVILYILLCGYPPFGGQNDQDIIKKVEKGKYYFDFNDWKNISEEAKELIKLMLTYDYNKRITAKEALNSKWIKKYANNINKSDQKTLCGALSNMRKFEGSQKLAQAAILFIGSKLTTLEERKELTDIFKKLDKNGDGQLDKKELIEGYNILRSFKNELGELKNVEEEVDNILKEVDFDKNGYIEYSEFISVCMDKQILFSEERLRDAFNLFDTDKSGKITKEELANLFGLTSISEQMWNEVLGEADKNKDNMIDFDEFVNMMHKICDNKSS

[6] = target: Plasmodium falciparum protein kinase 6 (PK6, PF3D7_1337100) (UniProt Q8IDW1); test: PfPK6 kinase inhibitors, biochemical, TCAMS library (AID 1159586); details: recombinant PfPK6, Kinase-Glo ATP depletion luminescence
Sequence of Plasmodium falciparum protein kinase 6 (PK6, PF3D7_1337100) (Q8IDW1 1-305): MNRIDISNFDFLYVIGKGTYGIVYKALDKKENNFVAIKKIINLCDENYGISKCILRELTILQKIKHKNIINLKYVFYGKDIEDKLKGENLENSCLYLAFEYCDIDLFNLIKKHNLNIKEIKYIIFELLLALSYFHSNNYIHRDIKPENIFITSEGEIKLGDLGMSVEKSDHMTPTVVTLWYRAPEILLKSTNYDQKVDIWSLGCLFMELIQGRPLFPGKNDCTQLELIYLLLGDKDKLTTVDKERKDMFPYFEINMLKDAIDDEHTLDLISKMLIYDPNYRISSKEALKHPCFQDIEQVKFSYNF

[7] = target: Protein kinase 7 (PK7), Plasmodium falciparum 3D7 (PF3D7_0213400) (UniProt Q7YTF7); test: inhibition of Plasmodium PK7 catalytic activity – biochemical, TCAMS antimalarial set, Kinase-Glo luminescence (AID 1159587); details: recombinant PfPK7, Kinase-Glo ATP depletion luminescence
Sequence of Protein kinase 7 (PK7), Plasmodium falciparum 3D7 (PF3D7_0213400) (Q7YTF7 1-343): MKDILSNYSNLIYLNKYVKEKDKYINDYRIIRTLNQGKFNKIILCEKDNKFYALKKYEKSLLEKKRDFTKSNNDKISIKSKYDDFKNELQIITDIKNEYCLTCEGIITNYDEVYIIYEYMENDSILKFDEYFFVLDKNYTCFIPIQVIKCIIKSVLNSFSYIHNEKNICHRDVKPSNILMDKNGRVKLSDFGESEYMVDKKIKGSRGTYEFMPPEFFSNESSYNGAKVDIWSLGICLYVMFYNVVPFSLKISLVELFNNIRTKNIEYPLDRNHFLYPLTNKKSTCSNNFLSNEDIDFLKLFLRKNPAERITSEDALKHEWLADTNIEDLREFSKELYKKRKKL

[8] = target: Calcium-dependent protein kinase 4 (Plasmodium falciparum (isolate 3D7)) (UniProt Q8IBS5); test: PfCDPK4 kinase inhibitors, biochemical, TCAMS library (AID 1159588; cut-off not given, nearly all actives have IC50 up to about 0.91 µM); details: recombinant PfCDPK4, Kinase-Glo ATP depletion luminescence
Sequence of Calcium-dependent protein kinase 4 (Plasmodium falciparum (isolate 3D7)) (Q8IBS5 whole entry, looked up): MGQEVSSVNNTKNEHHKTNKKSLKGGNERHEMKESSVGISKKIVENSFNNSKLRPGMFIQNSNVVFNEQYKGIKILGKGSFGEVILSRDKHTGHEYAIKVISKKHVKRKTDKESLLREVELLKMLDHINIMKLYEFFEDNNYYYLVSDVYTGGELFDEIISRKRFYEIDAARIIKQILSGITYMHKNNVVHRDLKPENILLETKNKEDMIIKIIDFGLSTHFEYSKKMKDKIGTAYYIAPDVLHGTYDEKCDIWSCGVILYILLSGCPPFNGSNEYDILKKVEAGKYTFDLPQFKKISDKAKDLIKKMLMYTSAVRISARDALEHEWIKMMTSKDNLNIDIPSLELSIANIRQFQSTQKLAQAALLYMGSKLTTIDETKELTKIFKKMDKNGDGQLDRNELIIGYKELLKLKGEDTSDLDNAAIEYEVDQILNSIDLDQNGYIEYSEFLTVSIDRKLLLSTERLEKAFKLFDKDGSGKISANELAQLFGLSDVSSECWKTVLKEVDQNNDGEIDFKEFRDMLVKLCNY

SMILES | growth inhibition [1] | inhibition [2] | inhibition [3] [%] | growth inhibition [4] | outcome [5] | outcome [6] | outcome [7] | outcome [8]
COc1ccc(Nc2nccc(NCC(O)c3ccc(C(F)(F)F)cc3)n2)cc1 (stereo not given) | 54% (active) | 6% | -1 | 98% (active) | inactive | inactive | inactive | inactive
CC(C)NCC(O)Cn1c2ccc(Br)cc2c2cc(Br)ccc21 (stereo not given) | 100% (active) | 100% (active) | -1 | 99% (active) | inactive | inactive | inactive | inactive
CCOC(=O)c1c(CNc2ccncc2)n(C)c2cc(Br)c(OC(C)=O)cc12 | 93% (active) | -3% | 5 | 96% (active) | inactive | inactive | inactive | inactive
NOCCCCOc1ccc(Br)cc1 | -1% | 0% | -2 | 99% (active) | inactive | inactive | inactive | inactive
Oc1ccc2nc(N3CCNCC3)nc(NCCCc3ccccc3)c2c1 | 0% | 14% | -4 | 102% (active) | inactive | inactive | inactive | inactive
COc1ccc(C2CC(=O)C3=C(C2)NC(C)=C(C(=O)OC2CCCC2)C3c2cccc(O)c2)cc1 (stereo not given) | 83% (active) | -6% | -2 | 88% (active) | inactive | inactive | inactive | inactive
CCN(CC)CCCCCNc1c2ccc(Cl)cc2nc2ccc(OC)cc12 | 99% (active) | 96% (active) | 4 | 99% (active) | inactive | inactive | inactive | inactive
Cc1ccc(C)c(S(=O)(=O)NCC2CCN(Cc3ccc(O)cc3)CC2)c1 | 57% (active) | 16% | -6 | 87% (active) | inactive | inactive | inactive | inactive
N#Cc1ccc(-c2ccc(C(=O)NCCCCN3CCC(c4ccc5c(c4OCc4ccncc4)CCCC5)CC3)cc2)cc1 | 57% (active) | 41% | 1 | 81% (active) | inactive | inactive | inactive | inactive
CCCCc1ccc(C(=O)Nc2ccc3nc(N4CCN(C)CC4)cc(C)c3c2)cc1 | 21% | 44% | -6 | 90% (active) | inactive | inactive | inactive | inactive
Cc1cc2c(NC(=O)NC3CCN(Cc4ccc(Cl)c(Cl)c4)CC3)cccc2cn1 | 41% | 11% | -2 | 100% (active) | inactive | inactive | inactive | inactive
CC(C)(CNC(=O)/C=C/c1ccc(Cl)c(Cl)c1)CNc1cc(=O)c2ccccc2[nH]1 | 29% | -4% | 0 | 96% (active) | inactive | inactive | inactive | inactive
CCN1CCC(N2CCC(C(=O)Nc3cccc(-c4cccc(Cl)c4)c3)CC2)CC1 | 82% (active) | 54% (active) | -1 | 91% (active) | inactive | inactive | inactive | inactive
CN1CCN(CCCN(Cc2csc(-c3ccc(CNCc4ccccc4)cc3)n2)S(=O)(=O)c2ccc(F)cc2)CC1 | 80% (active) | 21% | 3 | 101% (active) | inactive | inactive | inactive | inactive
CN(C)CCNCc1cccc(-c2ccc3c(Nc4cc(O)c(Cl)cc4F)ccnc3c2)c1 | 59% (active) | 6% | 3 | 99% (active) | inactive | inactive | inactive | inactive
CCCOc1ccc(CCCON2C(N)=NC(N)=NC2(C)C)cc1 | 94% (active) | 65% (active) | 0 | 95% (active) | inactive | inactive | inactive | inactive
c1ccc(COc2ccc(Cn3ccc(-c4ccc(-n5ccnc5)cc4)n3)cc2)cc1 (tested in a mixture with another compound) | 67% (active) | 2% | -1 | 94% (active) | inactive | inactive | inactive | inactive
COc1ccccc1C1CCN(C2CCC(NC(=O)/C=C/c3cccc(Cl)c3)CC2)CC1 (stereo not given) | 20% | 54% (active) | 3 | 92% (active) | inactive | inactive | inactive | inactive
O=S(=O)(NC1=NCCC1)c1cccc(Nc2nc(C(F)(F)F)nc3ccccc23)c1 | 8% | 6% | 0 | 83% (active) | inactive | inactive | inactive | inactive
CCOC(=O)c1[nH]c(-c2cccc(F)c2)nc1N | 2% | 0% | 9 | 98% (active) | inactive | inactive | inactive | inactive

SMILES | growth inhibition [1] | inhibition [2] | inhibition [3] [%] | growth inhibition [4] | outcome [5] | outcome [6] | outcome [7] | outcome [8]
N#Cc1ccc(NC(=NC2CCCc3ccccc32)Nc2ccc(-c3ccccc3)cc2)c(O)c1 (stereo not given) | 98% (active) | 0% | 3 | 99% (active) | inactive | inactive | inactive | inactive
CCOc1cc2c(cc1OCC)C(c1cc(OC)c(O)cc1Cl)NCC2 (stereo not given) | 97% (active) | 15% | -7 | 100% (active) | inactive | inactive | inactive | inactive
Cc1onc(-c2ccccc2)c1C(=O)Nc1nc(-c2ccccn2)nc2ccsc12 | 78% (active) | 23% | -4 | 97% (active) | inactive | inactive | inactive | inactive
CCOC(=O)c1ccc(-c2cnc(N)c(-c3nc4c(C)cccc4[nH]3)c2)cc1 | 79% (active) | 43% | -4 | 102% (active) | inactive | inactive | inactive | inactive
CCOC(=O)c1c(-c2ccccc2)[nH]c2c(sc3ccccc32)c1=O | 65% (active) | 2% | -5 | 97% (active) | inactive | inactive | inactive | inactive
COc1cccc(CNC[C@@H](O)[C@H](Cc2ccccc2)NC(=O)c2cc(C(C)C)cc(N3CCCC3=O)c2)c1 | 61% (active) | 1% | -4 | 95% (active) | inactive | inactive | inactive | inactive
O=[N+]([O-])c1cccc(S(=O)(=O)N2CCN(CC(O)COc3ccc(-c4ccccc4)cc3)CC2)c1 (stereo not given) | 32% | 11% | 0 | 94% (active) | inactive | inactive | inactive | inactive
COc1ccc(C=NNc2nc(-c3ccccc3)cc(=O)[nH]2)cc1OC | 93% (active) | 22% | 4 | 92% (active) | inactive | inactive | inactive | inactive
CCOC(=O)c1c(C)n(-c2ccccc2)c2ccc(O)cc12 | 87% (active) | -7% | -4 | 101% (active) | inactive | inactive | inactive | inactive
COc1cccc(CN2CCC(C(=O)Nc3ccc(-c4nc5ccccc5[nH]4)cc3)CC2)c1 | 84% (active) | 9% | -3 | 101% (active) | inactive | inactive | inactive | inactive
COc1ccc(-c2nnc(Sc3ccc(C#N)c([N+](=O)[O-])c3)n2CCC(C)C)cc1 | 53% (active) | 15% | 5 | 89% (active) | inactive | inactive | inactive | inactive
CC(C)n1cc(CN2CCCC(C(=O)Nc3cccc(-c4cc5ccccc5[nH]4)c3)C2)cn1 (stereo not given) | 65% (active) | 34% | -3 | 96% (active) | inactive | inactive | inactive | inactive
NC(=O)c1cccc(C(=O)Nc2cccc(-c3cccc(-c4nc5ccccc5[nH]4)c3)c2)c1 | 78% (active) | 32% | 2 | 100% (active) | inactive | inactive | inactive | inactive
COc1ccc(CNC2Cc3ccccc3C2)cc1-c1ccc(S(=O)(=O)NCCN2CCCC2)c(F)c1 | 69% (active) | 44% | -6 | 101% (active) | inactive | inactive | inactive | inactive
CCn1c(Cc2ccccc2)nnc1Sc1ccc([N+](=O)[O-])c(C#N)c1 | 72% (active) | 8% | -5 | 93% (active) | inactive | inactive | inactive | inactive
Nc1nc(N)c2c(ccc3c2cnn3S(=O)(=O)N2CCCC2)n1 | 3% | 70% (active) | 2 | 93% (active) | inactive | inactive | inactive | inactive
Oc1ccccc1-c1nc2cccnc2n1CCc1cccc(C(F)(F)F)c1 | 36% | 4% | -1 | 93% (active) | inactive | inactive | inactive | inactive
CC(N)(Cc1ccc(O)cc1)c1nn[nH]n1 (stereo not given) | 2% | 7% | 4 | 93% (active) | inactive | inactive | inactive | inactive
Cc1cccc2[nH]c(-c3ccc(-c4ccc(CN5CCCC5CN)cc4)cc3)nc12 (stereo not given) | 65% (active) | 28% | 1 | 99% (active) | inactive | inactive | inactive | inactive
CC(C)c1ccc(CN2CCC(CNC(=O)c3cc(-c4ccc(N(C)C)cc4)cs3)C2)cc1 (stereo not given) | 32% | 36% | 5 | 83% (active) | inactive | inactive | inactive | inactive
